Screens from PubChem.
Sampled rows, rich in hits. Any-hit rate of the full collection: about 4%.
esBAF inh – Bmi1 luciferase reporter increase in mESCs, primary screen, esBAF inhibitor project, mouse ES cells, Bmi1 luciferase knock-in, single point. reporter increase, % at 12.5 µM. 24 h; 100% = twice the neutral-well signal. hit rate 2% among 350,000; in the data active means activation above about 40%;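 further: a rise in the Bmi1 reporter signal indicates esBAF inhibition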
TRPM1 prom inh – inhibitors of MITF-dependent TRPM1 promoter reporter, primary screen, cell-based, SK-MEL-5, single point, luciferase; SK-MEL-5 TRPM1 promoter luciferase, 24 h; inhibition, % at 12.5 µM; hit rate 0.83% among 330,000; AID 488899, 2010;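 active means mean inhibition across replicates of 60% or more, whatever share of single replicates reaches that level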
MITF act – activators of MITF-driven TRPM1 promoter reporter, primary screen, cell-based, SK-MEL-5, luciferase, single point | SK-MEL-5 TRPM1-promoter luciferase, 24 h; % of positive control, neutral wells = 0 | hit rate 0.75% among 300,000 | AID 588334, 2011 | activation, % at 12.5 µM;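 active means mean activation of at least 80% with every replicate also reaching 80%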
Statin myotox sup – suppressors of statin myotoxicity in C2C12 myotubes, primary screen, cell-based, single point, plate reader | C2C12 myotubes + simvastatin, ATP luminescence, 48 h; scaled: DMSO 0, geranylgeraniol control 100 | rescue of ATP level, % at 7.49 µM | hit rate 0.78% among 330,000 | AID 602340, 2012;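 active means mean ATP rescue above about 67%, or every replicate alone reaching that limit, limit read from the data, passing the limit was not always enough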;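 further: myotubes were challenged with 10 µM simvastatin during compound exposure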
EBV LMP1 NFkB – EBV LMP1-driven NF-kappaB luciferase reporter inhibitors, primary screen, cell-based, luminescence, single point; inhibition, % at 12.5 µM; hit rate 0.69% among 350,000; AID 504558, 2011; LMP1-induced NF-kappaB luciferase reporter cells; in the data active means inhibition above about 41%
Wnt act – Wnt/beta-catenin pathway activators, primary screen, cell-based, plate reader, single point. Wnt/beta-catenin reporter cell assay, activator. activation, % at 9.35 µM. hit rate 1.2% among 300,000. AID 743398, 2014; in the data active means activation above about 30%, passing the limit was not always enough
Of the large screens only hits and unclear results are named; the others gave an inactive call.

COCC(=O)N(C)C[C@@H]1Oc2ncc(C#Cc3ccncc3)cc2C(=O)N([C@@H](C)CO)C[C@@H]1C	none (no result: TRPM1 prom inh, MITF act, Statin myotox sup, EBV LMP1 NFkB, Wnt act)
O=C(Nc1ccc(Br)cc1)c1ccco1	esBAF inh 71, MITF act 91
O=C(NC(Cc1c[nH]c2ccccc12)C(=O)Nc1ccc(F)cc1)c1cccs1 (stereo not given)	none
O=C(Nc1ccccc1C(=O)Nc1ccc(Br)cn1)c1ccccc1Cl	none
CCOc1cccc(C(=O)Nc2cccc(C(C)=O)c2)c1	none
Cc1ccc(C(=O)NNC(=O)c2ccc(-n3cncn3)c([N+](=O)[O-])c2)cc1	none (no result: esBAF inh, Statin myotox sup)
O=C(O)c1cccc(N/N=C/C2=C(Cl)c3cc(Cl)ccc3SC2)c1	Wnt act 40 (no result: esBAF inh, Statin myotox sup)
O=C(C[C@@H]1C[C@@H]2c3cc(NC(=O)C4CCOCC4)ccc3O[C@@H]2[C@H](CO)O1)NCc1cccnc1	none (no result: TRPM1 prom inh, MITF act, EBV LMP1 NFkB, Wnt act)
CCC(C)OC(=O)C[N+](C)(C)CCOC1CC2CCC1(C)C2(C)C (stereo not given)	none (no result: esBAF inh, Statin myotox sup)
Cc1ccc(OCc2cc(C(=O)NCC(C)(C)N3CCOCC3)no2)cc1C	MITF act 121, Wnt act 47 (no result: esBAF inh, Statin myotox sup)
CCN(Cc1ccncc1)C(=O)c1cc(COc2ccc(OC)cc2Cl)on1	esBAF inh 72
CCOc1ccc(/C=N/Nc2ccccn2)cc1	Wnt act inconclusive (no result: esBAF inh, Statin myotox sup)
CCCN(CCC)CCCNC(=O)c1cc2cc3ccc(OC)cc3nc2o1	none
CCc1nc(C)cn1S(=O)(=O)c1cc(Br)ccc1OC	none (no result: MITF act, Wnt act)
CC(Sc1nc(N)c2c3c(sc2n1)CSC(C)(C)C3)C(=O)Nc1ccccc1 (stereo not given)	none (no result: esBAF inh, Statin myotox sup, Wnt act)
O=C(NCc1ccccn1)Nc1cccc(NC(=O)NCc2ccccn2)c1	none
CCn1ncc(Br)c1C(=O)Nc1cc(C(=O)OC)ccc1C(=O)OC	Statin myotox sup 123 (no result: Wnt act)
O=C(NCCCCNC(=O)c1ccc(Cl)s1)c1ccc(Cl)s1	Statin myotox sup 108 (no result: Wnt act)
CC1CCC(C(C)C)C(=O)/C1=C/c1ccc(N)cc1 (stereo not given)	esBAF inh 59, MITF act 112, Wnt act 53
CCOC(=O)c1cc2sccc2n1CC(=O)N1c2ccccc2CC1C (stereo not given)	TRPM1 prom inh 63 (no result: esBAF inh, Statin myotox sup)
CC(C(=O)NCc1ccc(Cl)cc1)n1cccc1C(=O)c1ccccc1 (stereo not given)	EBV LMP1 NFkB 74
CCCN1CCC(Oc2cccc(C(=O)NCCc3ccccc3)c2)CC1	esBAF inh 50.6
C[C@H]1CCCCO[C@H](CN(C)S(C)(=O)=O)[C@@H](C)CN([C@@H](C)CO)C(=O)c2cc(NS(=O)(=O)c3ccccc3)ccc2O1	none (no result: TRPM1 prom inh, MITF act, EBV LMP1 NFkB, Wnt act)
Cc1cc(C)cc(NC(=O)/C=C/c2ccc([N+](=O)[O-])s2)c1	none (no result: esBAF inh, Statin myotox sup)
COc1cccc(S(=O)(=O)Nc2ccc3c(c2)OC[C@H](C)N(C(=O)Cc2cccnc2)C[C@H](C)[C@H](OC)CN(C)C3=O)c1	none (no result: TRPM1 prom inh, MITF act, EBV LMP1 NFkB, Wnt act)
CC1CC(C)(C)Nc2ccc(OC(=O)c3ccco3)cc21 (stereo not given)	none (no result: Wnt act)
Cc1cccc(-n2ncc3c(NCCc4ccc(S(N)(=O)=O)cc4)ncnc32)c1	Statin myotox sup 104.8
O=C1C(c2ccccc2)C(c2ccccc2)NC(c2ccccc2)C1c1ccccc1 (stereo not given)	Statin myotox sup 111
O=C(NC1CC1)c1sc2ccccc2c1Cl	esBAF inh 46.8
O=C(c1ccccc1[N+](=O)[O-])N1CCc2ccccc2C1	none (no result: esBAF inh, Statin myotox sup, Wnt act)
CCc1ccc(CN(C)C(=O)c2cc(COc3ccc(OC)cc3Cl)on2)nc1	esBAF inh 46
COc1cccc(C(=O)NC2=NCCS2)c1	Wnt act 44.4 (no result: MITF act)
CN(C)S(=O)(=O)c1ccc(-c2csc(N/N=C/c3ccc(O)cc3)n2)cc1	TRPM1 prom inh 72
CCCSc1cc(NCCOC(=O)CCC)c([N+](=O)[O-])c2nonc12	none (no result: Wnt act)
CC(C)CCn1c(O)c(N=NC(=O)c2ccco2)c2ccccc21	none (no result: esBAF inh, Statin myotox sup)
CC(C)=CCN1CCN(CC#Cc2ccccc2)CC1CCO (stereo not given)	none
CCc1sc(C(=O)Nc2ncccc2C)cc1C	esBAF inh 54
COC(=O)COc1cc(OCC(=O)OC)c2c(C)c(Cl)c(=O)oc2c1	none (no result: esBAF inh, Statin myotox sup)
COc1ccc(/C(N)=N/OC(=O)COc2ccccc2Cl)cc1	esBAF inh 49
O=C(Nc1ccccn1)c1ccc(Cl)s1	MITF act 161 (no result: esBAF inh, Statin myotox sup)
